Among all 320,000 compounds or so, about 1,300 (0.41%) were called active. Another 3% or so got no clear call; they are omitted. How the calls were made is not given here. The list is a sample of the results. Entries with a potency or affinity are not part of this list.
assay: growth inhibition of non-replicating M. tuberculosis (AID 488890); conditions: Mycobacterium tuberculosis non-replicating, at 25 µM, stronger effect = higher value;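 further: plate controls were DMSO cells for no effect and high antibiotic wells for full effect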

SMILES | inhibition [%]
COc1ccc(C(=O)COC(=O)C(CCSC)NC(=O)COc2ccccc2)c(OC)c1 (stereo not drawn) | 30.9
COc1ccccc1OCC(=O)NCc1n[nH]c(=O)c2ccccc12 | -15.2
O=C(COc1cccc2c1CCN(Cc1ccccc1)C2=O)N1CCCCC1 | 10.8
CCCC(=O)C1=C(O)C(C(=O)OC)C(C)(C)CC1=NCCc1ccc(OC)c(OC)c1 (stereo not drawn) | 19
CCOc1ccc(-c2csc(NC(=O)CSCC(=O)O)n2)c2ccccc12 | 11.9
Cc1cccc(N/C(N)=N/c2nc(CSc3ccc(Cl)cc3)cc(=O)[nH]2)c1 | -0.84
CN(Cc1ccc(F)cc1)C(=O)C(Cc1ccccc1)NC(=O)c1ccccc1 (stereo not drawn) | -6.89
COc1ccc(Cc2nnc(NC(=O)c3ccc(C)cc3)s2)cc1OC | -7.61
CC(C)c1ccc(C2/C(=C(/O)c3ccccc3)C(=O)C(=O)N2CCCN2CCOCC2)cc1 (stereo not drawn) | 3.66
Cc1ccc(S(=O)(=O)NC(CC(C)C)C(=O)Nc2ccncc2)cc1 (stereo not drawn) | 0.09
COc1ccc(OCC(=O)c2c(O)c3ccccc3oc2=O)cc1 | 23.3
O=C(c1c(O)c2ccccc2oc1=O)C1CCC1 | 39
CCOc1ccc(OCC(=O)c2c(O)c3ccccc3oc2=O)cc1 | 29.5
CC(=N)c1c(O)c2ccccc2oc1=O | -3.72
Cc1ccccc1-c1nnc(SCC(=O)NC2CCCC2)n1C | 0.83
C[C@H]1CN([C@@H](C)CO)C(=O)c2cc(NC(=O)C3CCCCC3)ccc2O[C@H]1CN(C)CC1CCCCC1 | 5.45
CCc1ccc(CNC(=O)c2ccc(OC)c(OC3CCN(C(C)C)CC3)c2)nc1 | 2.53
Cc1cccc(NC(=O)CCc2nnc3ccc(NCc4ccco4)nn23)n1 | -10.9
COc1ccc(-c2cnn3c4c(c(C)nc23)CCN4C(C)C)cc1OC | 6.73
CCOC(=O)Nc1ccc2c(c1)Sc1ccccc1N2C(=O)CCN1CCOCC1 | 39.8
CCOC(=O)Nc1ccc2c(c1)N(C(=O)CN)c1ccccc1CC2 | 22.7
CCOC(=O)Nc1ccc2c(c1)N(C(=O)CCN(C)C)c1ccccc1CC2 | -1.89
CCOC(=O)Nc1ccc2c(c1)N(C(=O)CCN1CCOCC1)c1ccccc1S2 | 20.2

SMILES | inhibition [%]
O=C(CN1CCCCCC1)Nc1cc(C(F)(F)F)ccc1Cl | 1.63
COc1ccc(CNC(=O)C(NC(C)=O)C(C)C)cc1OC (stereo not drawn) | -1.56
COc1ccc([N+](=O)[O-])cc1N(CC(O)CN1C(=O)NC(C)(C)C1=O)S(=O)(=O)c1ccccc1 (stereo not drawn) | -14.2
Cc1nnc(NC(=O)C2=COCCO2)s1 | -3.76
CCOC(=O)Nc1cccc(Cl)c1C | 20.8
Cc1ccc(C(=O)NC2CCCC2)s1 | 56.2
Cc1c(Cl)cccc1NC(=O)c1ccc(OCC(=O)NCc2ccccc2)cc1 | -7.76
O=C(NC1CCCC1)c1ccc(Cl)s1 | 75.8
CCC(=O)c1ccc(OCC(=O)OCC(=O)NC2CCCCCC2)cc1 | 20.5
CCOc1ccc(C(=O)NC2CCCCCCC2)cc1 | 77.1
CN(Cc1ccccc1)C(=O)COC(=O)c1cc(=O)c2ccccc2o1 | -3.1
COc1ccccc1C(=O)Nc1nc2cc3c(cc2s1)OCO3 | -15.7
O=C(Nc1cc(F)ccc1F)c1ccc(-n2cncn2)c([N+](=O)[O-])c1 | 3.94
COc1ccc(NC(=O)C2CC(=O)n3ncnc3N2)cc1 (stereo not drawn) | -0.6
COc1cc(-c2nc(-c3ccccc3)c(-c3cccs3)[nH]2)cc(OC)c1OC | -1.14
Cc1ccc(C(=O)NC(C)c2ccc(S(N)(=O)=O)cc2)s1 (stereo not drawn) | -0.6
CC(=O)Nc1ccc(NC(=O)CSc2nnc(CC(C)O)n2-c2ccccc2)cc1 (stereo not drawn) | -7.33
O=C(CN1CCN(S(=O)(=O)c2ccc(F)cc2)CC1)Nc1ccc(Cl)cn1 | 37.8
FC(F)(F)c1cccc(Cc2noc(CN3CCCC(CN4CCCC4)C3)n2)c1 (stereo not drawn) | 51
Cc1cccn2c(CNC3CCCc4ccccc43)c(C(=O)N3CCOCC3)nc12 (stereo not drawn) | 21.9
CCn1c(C)nc2cc(S(N)(=O)=O)ccc21 | -15.1
CC(C)c1onc(C(=O)NCc2ccccc2)c1[N+](=O)[O-] | 44.9
Cc1cc(Cl)nc(-n2nc(C)cc2C)n1 | 27.1

SMILES | inhibition [%]
CCCc1nc(C)cc(N2CCN(c3ccccc3)CC2)n1 | -3.49
Cc1cc(C)n(-c2nc3ccccc3nc2N2CCC(C)CC2)n1 | 34
Cc1cc(N2CCN(c3ccccc3)CC2)nc(N)n1 | -1.71
COc1ccccc1OCc1ccc(C(=O)NCC2CCCO2)cc1 (stereo not drawn) | 1.26
Cc1cccc(N2CCN(C(=O)c3ccc(CS(=O)Cc4cccc(Cl)c4)o3)CC2)c1C (stereo not drawn) | 28.5
Cn1nc(C(=O)NCCN2CCOCC2)c2ccccc2c1=O | -5.46
CC(=O)O/C(=C\c1cn(C(C)=O)c2ccccc12)C(=O)O | -6.32
CC(=O)n1cc(C=C2C(=O)NC(=O)NC2=O)c2ccccc21 | 0
Cc1ccc2c(c1)N(C)/C(=C/c1cccc[n+]1CCO)S2 | 6.55
O=C(O)Cc1ccc(NS(=O)(=O)c2c(Cl)cccc2Cl)cc1 | -11.9
CC(C)(C)Nc1nc(N2CCCC2)nc(N2CCCC2)n1 | 59.5
CCNc1nc(N2CCCC2)nc(N2CCCC2)n1 | 75.5
CCOC(=O)[C@@H]1[C@H]2COc3cc(OC)ccc3[C@H]2N2C(=O)N(c3cccc(Cl)c3)C(=O)[C@]12C | 1.05
O=C(NCCCN1CCOCC1)c1c(O)c2ccccc2[nH]c1=O | -0.01
COc1cc2[nH]c(=O)c(C(=O)NCCCN3CCOCC3)c(O)c2cc1OC | 1.72
CCc1ccc(C(=O)Nc2cc3c(cc2Cl)OCCCO3)cc1 | 42
O=C(O)C1CCN(C(=O)CCN2C(=O)S/C(=C\c3ccccc3)C2=O)CC1 | 1.98
CCCCn1c(=O)c(CCC(=O)OCC(=O)Nc2cc(Cl)ccc2OC)nc2ccccc21 | -2.09
COC(=O)[C@H](CCSC)NC(=O)NCCc1ccc(F)cc1 | -16.4
CCCCn1c(=O)c2ccccc2n2c(=S)[nH]nc12 | -11.3
CCCCCn1c(=O)c2ccccc2n2c(=S)[nH]nc12 | -0.64
Cc1ccccc1Sc1ncnc2onc(C)c12 | 5.13
COC(=O)c1ccccc1Sc1snnc1C | -5.51

SMILES | inhibition [%]
Cc1ccc(Sc2ncnc3onc(C)c23)cc1 | 72.5
COc1ccc(Sc2ncnc3onc(C)c23)cc1 | 58.2
CN(C)S(=O)(=O)c1ccc(NC(=O)COC(=O)C2CC3CCCC(C2)C3=O)cc1 (stereo not drawn) | 14.8
COc1ccc(-n2c(O)c(C=NCCCn3ccnc3)c(=O)[nH]c2=O)cc1 | -3.58
Cc1cc(NC(=O)CN2CCN(c3ccccc3O)CC2)no1 | 3.86
CCCCn1c(=O)c(C=Nc2cc([N+](=O)[O-])ccc2OC)c(O)n(CCCCl)c1=O | 64
CCCCN1CC(C(=O)NC2CCCCC2)CC1=O (stereo not drawn) | -9.76
CCOc1ccc2oc(C(=O)OCC(=O)NCc3ccc(OC)cc3)c(C)c2c1 | 26.4
Cc1nn(C2CCS(=O)(=O)C2)c(Cl)c1/C=C/C(=O)OCC(=O)Nc1ccc2c(c1)OCO2 (stereo not drawn) | 3.18
O=C(c1cnn2c(C(F)(F)F)cc(-c3ccccc3)nc12)N1CCCCC1c1cccnc1 (stereo not drawn) | 22.6
Nc1ccc(-c2nc3ncccc3o2)c(O)c1 | 8.78
O=C1OC(Oc2ccccc2)(c2ccccc2)c2ccccc21 (stereo not drawn) | -1.31
OC(CNCCc1ccccc1)COc1ccc(OCC(O)CNCCc2ccccc2)cc1 (stereo not drawn) | 59.6
COc1ccccc1COCC(O)CNCCc1ccc(C(F)(F)F)cc1 (stereo not drawn) | 67.5
OC(CNCc1ccccc1F)COc1cccc2ccccc12 (stereo not drawn) | 29.3
COc1ccc(CCNCC(O)COc2cccc(Br)c2)cc1 (stereo not drawn) | 45.7
O=c1c2ccccc2nc(/C=C/c2ccc(F)cc2)n1-c1ccccn1 | -7.61
Cc1ccnc(NC(=O)c2ccccc2NC(=O)c2ccccc2)c1 | 7.95
OCCCn1c(CCNc2nc(-c3ccc(F)cc3)cs2)nc2cc(C(F)(F)F)ccc21 | 26.8
c1ccc2cc(OCCOCCOc3ccc4ccccc4c3)ccc2c1 | -3.69
CN(C)CCOc1ccc2ccccc2c1 | -16.7
COC(C(=O)Nc1ccc(S(=O)(=O)Nc2ccc(F)cc2)cc1)c1ccccc1 (stereo not drawn) | 30.9
CCOc1ccc(C(C(=O)NCC2CCCO2)N(C(=O)c2snc(C(N)=O)c2N)c2cccc(F)c2)cc1 (stereo not drawn) | 3.71

SMILES | inhibition [%]
COc1ccc(CC(=O)NNC(=O)COc2ccc(Br)cc2C)cc1OC | -13.1
O=C(NCCCNC(=O)c1cnccn1)c1ccc(Cl)c(Cl)c1 | -0.84
CCc1ccc(OCC(=O)NCCN(C)C)c(Br)c1 | 5.23
Cc1cc(Cl)ccc1OCC(=O)NNC(=O)c1cccnc1 | -9.52
Cc1ccc(C(=O)NNC(=O)COc2ccc(Cl)cc2C)o1 | -11.3
COc1ccc(CC(=O)NNC(=O)c2cnccn2)cc1 | -6.37
O=C(NCCNC(=O)c1cnccn1)c1ccc(Cl)c(Cl)c1 | 5.99
COc1ccccc1OCC(=O)NNC(=O)c1cnccn1 | 3.6
Cn1nc(C(=O)N2CCOCC2)c2ccccc2c1=O | -8.35
O=C(COc1ccccc1-c1ccccc1)c1ccccc1 | 50.1
COc1cc([C@@H]2CC=C(C(=O)O)[C@H](c3ccccc3)N2S(=O)(=O)c2ccc(C)cc2)cc(OC)c1OC | 12.5
CCN(CC)C(=O)[C@H]1CC(CC(=O)NCCCOC)C(=O)N2CCc3c([nH]c4ccccc34)[C@]12C (stereo partly drawn) | -1.9
CC(=O)N1CCN(c2ccccc2NC(=O)COc2cc(C)ccc2C(C)C)CC1 | 34.3
CCOc1ccc(NC(=O)CCCN2C(=O)C(c3ccccc3)Oc3cccnc32)cc1 (stereo not drawn) | 3.12
CC1(C)CC(=O)c2c(Cc3ccccc3)noc2C1 | 3.41
CCN(CC)CCn1c2c(c(SCC(=O)NCc3ccccc3)nc1=O)CCC2 | 8.95
Cc1ccc(S(=O)(=O)NCC(=O)NCC(=O)N(C)Cc2ccc3ccccc3c2)cc1C | 31.9
O=C(COc1ccc(Cl)cc1Br)Nc1ccncc1 | 69.3
Cc1cc(Br)ccc1OCC(=O)NNC(=O)Cc1ccccc1 | -15.6
CCc1ccc(OCC(=O)NC(=S)Nc2ccc(F)cc2)c(Br)c1 | 9.95
Cc1cc(Br)ccc1OCC(=O)NNC(=O)CCc1ccccc1 | 29
